Only some compounds are listed: those with a hit (about 19% of all), similar ones and a draw of the others.
HepG2 tox = qHTS for Inhibitors of TGF-b: Cytotox Counterscreen; HepG2 CAGA-GFP viability, ATP luminescence, 18 h; Potency, µM (titrated, usually from 46.1 µM), without a hit: at the highest dose activity change, negative = cytotoxicity, most hits filed as cytotoxic; hit rate 0.76% among 410,000; AID 588856, 2011; note: potency is the fitted concentration of half-maximal effect
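CellTiter-Glo luminescence gave cytotoxicity after 18 hours at 37 degrees C. The cells were HepG2 CAGA-GFP in 1% FBS DMEM, stimulated with 500 pg/mL TGF-beta after compound addition. %Activity was normalised to no-cell wells (complete cell-killing) and DMSO (no toxicity), and curves were fitted and classified.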
ASM inhibitor = Inhibitors of Secretory Acid Sphingomyelinase (S-ASM): qHTS | Sphingomyelin phosphodiesterase (Homo sapiens), P17405 | Potency, µM (titrated, usually from 57.5 µM), inactives show at the top dose activity change, negative = inhibition, most hits filed as inhibitors | placental ASM, HMU-PC fluorogenic substrate, 60 min | AID 504937, 2011 | hit rate 0.006% among 340,000; note: potency is the fitted concentration of half-maximal effect
Target sequence (P17405 47-631 limits assumed): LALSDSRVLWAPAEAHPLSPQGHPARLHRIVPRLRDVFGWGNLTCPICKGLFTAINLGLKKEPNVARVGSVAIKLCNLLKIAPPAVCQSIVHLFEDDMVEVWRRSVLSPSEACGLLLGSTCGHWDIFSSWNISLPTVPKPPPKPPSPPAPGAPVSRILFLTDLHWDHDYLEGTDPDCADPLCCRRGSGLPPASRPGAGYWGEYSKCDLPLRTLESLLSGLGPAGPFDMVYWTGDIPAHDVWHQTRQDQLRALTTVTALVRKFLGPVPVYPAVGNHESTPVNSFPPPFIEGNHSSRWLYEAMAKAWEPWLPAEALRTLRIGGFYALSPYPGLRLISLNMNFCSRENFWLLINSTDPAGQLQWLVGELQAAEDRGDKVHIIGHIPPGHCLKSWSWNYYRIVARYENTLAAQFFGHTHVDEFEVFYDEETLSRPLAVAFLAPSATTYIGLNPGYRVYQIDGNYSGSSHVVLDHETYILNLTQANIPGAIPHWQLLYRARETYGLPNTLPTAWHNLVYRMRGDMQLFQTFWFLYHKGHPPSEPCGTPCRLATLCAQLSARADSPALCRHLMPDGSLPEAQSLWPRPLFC
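Fluorescence read-out (Ex 386 nm, Em 447 nm) after stopping the reaction at pH 10. Enzyme: ASM from human placenta; substrate HMU-PC0, 9 uM final; 60 min, 37 °C. Compound preincubation 10 min, ambient temperature.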
DT40 TDP1 no CPT = qHTS for Inhibitors of human tyrosyl-DNA phosphodiesterase 1 (TDP1): qHTS in cells in absence of CPT. AID 686978, 2013. hit rate 15% among 420,000. Potency, µM (doses to about 46.2 µM), for the others: top-dose activity change, negative = growth inhibition, most hits filed as inhibitors. DT40 Tdp1-/- hTDP1 cells, no CPT, ATP luminescence, 48 h; note: potency is the fitted concentration of half-maximal effect; % is set by controls: 0 for no effect and ±100 for the full control effect; nearly all actives have a fitted effect of over 55% in size
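Chicken DT40 Tdp1-/- cells complemented with human TDP1, screened without camptothecin (DMSO vehicle only), 400 cells/well. Compounds pin-transferred, cells incubated at 37 °C for at least 48 hr. Growth read as ATP-dependent luminescence (CellTiter-Glo, 30 min at RT).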
TDP1 cell CPT = qHTS for Inhibitors of human tyrosyl-DNA phosphodiesterase 1 (TDP1): qHTS in cells in presence of CPT. chicken DT40 Tdp1-/-;hTDP1 cells + 20 nM CPT, ATP luminescence, 48 h. Potency, µM (top dose mostly 46.2 µM), for the others: top-dose activity change, negative = growth inhibition, usual class: inhibitors. hit rate 12% among 420,000. AID 686979, 2013; note: potency is the fitted concentration of half-maximal effect; % is set by controls: 0 for no effect and ±100 for the full control effect; nearly all actives have a fitted effect of over 55% in size
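Cell growth measured by CellTiter-Glo luminescence after a minimum 48 h, 37 C compound exposure with 20 nM CPT in Tdp1-knockout DT40 cells stably expressing hTDP1, seeded 400/well; qHTS titration format.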
TGFb inhibitor = qHTS for Inhibitors of TGF-b. Potency, µM (titrated, usually from 46.1 µM), without a hit: at the top dose activity, negative = inhibition, most hits filed as inhibitors. AID 588855, 2011. hit rate 1.2% among 410,000. HepG2 CAGA-GFP TGF-b/SMAD3 reporter, GFP fluorescence, 18 h; TGF-beta stimulated, 500 pg/mL final; note: potency is the fitted concentration of half-maximal effect; % is set by controls: 0 for no effect and ±100 for the full control effect; nearly all actives have a fitted effect of over 65% in size
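GFP signal (ex488/em500-530) from TGF-beta-stimulated HEPG2 CAGA-GFP cells, 500 pg/mL final, 18 h at 37 degrees C in DMEM plus 1% FBS, normalized to unstimulated and DMSO-stimulated controls.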
IL1B secr inh = qHTS for Inhibitors of Inflammasome Signaling: IL-1-beta AlphaLISA Primary Screen; hit rate 4.7% among 360,000; activity change, % at 57.5 µM; THP-1 LPS/ATP IL-1B secretion, AlphaLISA, 16 h; active compounds read low; in the data active = activity change below about -50%; inconclusive = mostly about -30% to -49%; note: % is set by controls: 0 for no effect and ±100 for the full control effect
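THP-1 cells pretreated 1 hr with compounds (up to 57.5 uM final), then stimulated with LPS (250 ng/mL final) plus ATP (1.25 mM final); secreted IL-1B measured by AlphaLISA after 16 hr, decreased signal indicating inhibition.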
Active calls of the source: *; i = inactive; ? = inconclusive; / = not tested or not shown. Unless noted, calls come from the whole dose curve; as a rule, active = well fitted curve in the direction sought with a large enough effect; inconclusive = small, poorly fitted or top-dose-only effect, or another doubt; inactive = no such curve, though single readings can be large; an effect the other way counts as inactive or inconclusive.

SMILES | HepG2 tox | ASM inhibitor | DT40 TDP1 no CPT | TDP1 cell CPT | TGFb inhibitor | IL1B secr inh
CNC(=O)c1ccc(Nc2nnc(-c3ccc(C)c(S(=O)(=O)N4CCCCC4)c3)c3ccccc23)cc1 | 3% | / | -3% | 1% | 10% | /
O=C(C1CCCN(S(=O)(=O)c2cccc3nsnc23)C1)N1CCN(c2ccccc2)CC1 (stereo unspecified) | -3% | / | 21µM* | 16µM* | ? | /
COc1ccc(OC)c(NC(=O)CSc2n[nH]c(-c3cccnc3)n2)c1 | -1% | -1% | -24% | -14% | -20% | 74
Cc1cccc(/C=N/NC(=O)c2ccc(F)cc2)n1 | -13% | -1% | ? | ? | -29% | 43
CCOC(=O)[C@@H]1[C@H]2COc3cc(OC)ccc3[C@@H]2N2C(=O)N(c3ccc(C(F)(F)F)cc3)C(=O)[C@]12C | 0% | -1% | 21µM* | 23µM* | 9% | -2
CCOc1ccc(CNCCN2CCCC2)cc1 | -12% | -1% | 21µM* | ? | 1% | -15
Cc1ccc(N2CC(NC(=O)C3CCCC3)CC2=O)cc1 (stereo unspecified) | -7% | / | -12% | -18% | 2% | /
Cc1ccc(Cn2c(CO)cnc2SCc2cccc(F)c2)cc1 | -27% | / | ? | ? | -23% | /
Cc1nc(NC(=O)CC(C)C)sc1-c1csc(Nc2ccc(Cl)cc2)n1 | -18% | -8% | 15µM* | ? | -1% | -2
CC(=O)Nc1ccc(S(=O)(=O)NCc2ccc3c(c2)CCN3C(C)=O)cc1 | -3% | / | -21% | -6% | -11% | /
Cc1cc(C(=O)Nc2ccc(N3CCCC3)c(Cl)c2)ccc1[N+](=O)[O-] | -22% | -18% | 18µM* | ? | 1% | /
CCOC(=O)C1CCCN(S(=O)(=O)c2ccc3c4c2CC(=O)N4CC(C)S3)C1 (stereo unspecified) | -101% | 3% | 18µM* | ? | ? | 16
O=C(CSC1=NS(=O)(=O)c2ccccc21)Nc1ccccc1 | -28% | -2% | 2.6µM* | 1.8µM* | ? | -16
COc1ccc2cc1Oc1ccc(cc1)C[C@H]1c3c(cc(OC)c4c3Oc3c(ccc5c3[C@H](C2)N(C)CC5)O4)CCN1C | -1% | -2% | 5.2µM* | 5.8µM* | 0% | -17
CCCS(=O)(=O)NC(=O)C1(C)CCCN(C(=O)c2ccc(F)c(Cl)c2)C1 (stereo unspecified) | 3% | / | 0% | 1% | 9% | -5
CCOC(=O)c1ccccc1NC1c2ccccc2C(=O)N1C1CCN(C(=O)OCC)CC1 (stereo unspecified) | -23% | 16% | 16µM* | ? | ? | -8
COc1ccc(C2c3ccsc3CCN2C(=O)C(C)(C)C)cc1 (stereo unspecified) | 0% | -1% | ? | ? | -6% | 14
Nc1ccc(CNC(=O)c2cc3cc(Cl)ccc3nc2N)cc1 | / | / | ? | ? | / | 15
Cn1cc(/C=C(\C#N)C(=O)Nc2cccc([N+](=O)[O-])c2)c2ccccc21 | 0% | 0% | 8.2µM* | 13µM* | 12% | -26
COc1cc2[nH]cc(C(=O)NCc3ccccc3)c(=O)c2cc1OC | -17% | 0% | 26µM* | ? | -12% | -16
CCOC(=O)C1(CCCc2ccccc2)CCN(C(=O)C2=C(C)OCCO2)CC1 | -33% | 3% | 21µM* | ? | -16% | -80*
CCOc1ccc(N/C=C/C(=O)c2ccc(OC)cc2)cc1 | 3% | 10% | -19% | ? | 11% | -16
Oc1ccc(C=NN=C2c3ccccc3-c3ccccc32)c(O)c1 | -113% | -22% | 15µM* | ? | ? | -58*
COc1ccc(NC(=O)CCNS(=O)(=O)c2cccc3nonc23)c(OC)c1 | -8% | -7% | -14% | 4% | -16% | 4
COC(=O)[C@]12CCCCC=C1N(Cc1ccccc1)C(=O)[C@H](CC(=O)NCc1ccc(OC)c(OC)c1)C2 | / | / | 23µM* | 23µM* | / | -20
SMILES | HepG2 tox | ASM inhibitor | DT40 TDP1 no CPT | TDP1 cell CPT | TGFb inhibitor | IL1B secr inh
COc1cc(OC)cc(C(=O)NCc2ccc(-n3cccc3)cc2)c1 | -4% | -3% | ? | 18µM* | -6% | -17
CCCCCC(=O)Nc1nc(C)c(-c2csc(Nc3ccc(Cl)cc3)n2)s1 | -26% | 1% | 13µM* | ? | 9% | -6
O=C(/C=C/c1cn(-c2ccccc2)nc1-c1cccc(Cl)c1)N1CCN(c2ccccn2)CC1 | 6% | -17% | ? | ? | 11% | ?
CC1CCn2c(nc3cc(C(=O)NCc4ccc(F)cc4)ccc32)C1 (stereo unspecified) | -2% | / | ? | -24% | -7% | /
COc1ccccc1CNC(=O)COC(=O)c1nc(Cl)ccc1Cl | -51% | -5% | -4% | -2% | 20% | 9
CC1Sc2ccc(C(=O)NCc3ccccn3)cc2NC1=O (stereo unspecified) | -38% | 0% | 0.65µM* | 0.82µM* | ? | 8
OC1(c2ccc(Cl)c(Cl)c2)C[n+]2ccccc2N1Cc1ccccc1 (stereo unspecified) | -90% | -1% | 18µM* | 13µM* | ? | -85*
O=[N+]([O-])c1ccc(C(O)CN2CCN(Cc3ccccc3)CC2)cc1 (stereo unspecified) | -6% | 7% | 7% | 7% | 0% | 14
CC(=O)Nc1ccc2nc(C)n(Cc3ccc(Cl)cc3)c(=O)c2c1 | 1% | -9% | ? | -27% | ? | -23
COc1cc(/C=N/NC(=S)NCCN2CCOCC2)cc(OC)c1OC | -1% | 0% | ? | 19% | 20% | 28
CC(C)=CCc1c(-c2ccc(O)cc2O)oc2cc3c(c(O)c2c1=O)C=CC(C)(C)O3 | -109% | 26% | 23µM* | 23µM* | ? | ?
COc1ccc(NC(=O)c2c(F)cccc2Cl)cc1S(=O)(=O)N1CCOCC1 | -21% | 1% | -27% | 1% | 13% | 7
CCCCC(=O)NCc1nc2cccnc2n1Cc1ccc(OC)cc1 | -1% | / | -8% | -17% | 17% | /

Bioassay records (PubChem)
